Assay [1] is described as follows: inhibitors of TNFa-induced NFkB p65 translocation, primary screen, imaging, HUVEC, MLSMR starter and 10KST1 sets (AID 438;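 active = inhibition above 20% together with a positive visual image hit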;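 also: compound added about 3h40 before a 20 min TNFalpha stimulation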;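 as to inhibition: signal is the nuclear over cytoplasmic p65 intensity ratio per well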). Conditions: HUVEC TNFa-induced p65 nuclear translocation; cell count: measured here: nuclei count (cytotoxicity indicator), at 2.08 µM; inhibition: at 2 µM, stronger effect = higher value, 0% TNFa-plus-vehicle, 100% no-TNFa wells.
Assay [2] is described as follows: inhibitors of mutant huntingtin aggregation, primary screen, imaging, exon1htt(103Q)mCFP cells, high-content imaging (AID 483;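 active = visual image review flags a hit and inhibition of aggregation exceeds 20%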;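 also: compound exposure lasted 3 days before fixation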;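 as to nuclei count: percent of the per-plate median nuclei count of sample wells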). Conditions: exon1htt(103Q)mCFP cell line, aggregate imaging, at 2 µM; inhibition of aggregation: stronger effect = higher value; nuclei count: measured here: cell count, toxicity.
Assay [3] is described as follows: inhibitors of E-selectin induction by TNFa, primary screen, imaging, HUVEC, immunofluorescence, MLSMR starter and 10KST1 sets (AID 487).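 As to inhibition: signal is fraction of cell area covered by stained E-selectin grains.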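 As to nuclei count: 100% = median nuclei count of all wells on the same plate.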 The following applies: HUVEC TNFalpha-induced E-selectin immunofluorescence imaging, at 2 µM; inhibition: stronger effect = higher value; nuclei count: measured here: cell number, toxicity.
Assay [4] deals with Voltage-gated potassium channel subunit beta-2 (Rattus norvegicus) (UniProt P62483). The experiment in a line: KvBeta enzyme negative modulators, primary screen, biochemical, NADPH fluorescence (AID 622;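 active = fluorescence slope higher than the sample average by over 3 SD, cut at about -0.22 in these data, passing the limit was not always enough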;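 also: slope of raw intensity against log time taken from 70 to 1610 s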). The following applies: recombinant KvBeta, 4-cyanobenzaldehyde reduction, at 10 µM, stronger effect = higher value.
Sequence of Voltage-gated potassium channel subunit beta-2 (Rattus norvegicus) (P62483 whole entry, looked up): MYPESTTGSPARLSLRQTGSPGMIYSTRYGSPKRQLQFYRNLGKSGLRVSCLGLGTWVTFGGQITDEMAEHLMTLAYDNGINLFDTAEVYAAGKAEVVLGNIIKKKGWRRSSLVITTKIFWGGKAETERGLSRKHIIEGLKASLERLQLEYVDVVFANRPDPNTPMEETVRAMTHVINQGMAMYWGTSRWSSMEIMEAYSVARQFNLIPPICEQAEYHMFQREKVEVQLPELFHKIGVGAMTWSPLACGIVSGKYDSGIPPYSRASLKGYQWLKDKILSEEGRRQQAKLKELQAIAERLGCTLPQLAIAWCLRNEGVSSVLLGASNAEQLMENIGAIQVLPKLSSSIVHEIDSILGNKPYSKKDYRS
Assay [5] shares this target. Kind of assay: KvBeta positive modulators, primary screen, biochemical, NADPH fluorescence (AID 623;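 active = NADPH fluorescence slope more negative than the mean of all samples by about 3 SD, 99.7% confidence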;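 also: fluorescence intensity change per second fitted from 20 to 320 s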). Conditions: Recombinant KvBeta, NADPH fluorescence decrease slope, 10 min; at 10 µM; stronger effect = lower value.
In assay [6] the target is Alpha-2C adrenergic receptor (Homo sapiens) (UniProt P18825). Kind of assay: modulators of alpha2C/GIRK thallium flux, primary screen, cell-based, HEK293 alpha2C/GIRK1/2 (AID 624;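 active = fluorescence slope after compound addition differing from the mean of all screened samples at 99.7% confidence, in either direction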;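 also: slope of fluorescence ratio to pre-addition baseline per second over 15 to 24 s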). The following applies: thallium flux BTC fluorescence, at 10 µM, actives lie on both sides.
Sequence of Alpha-2C adrenergic receptor (Homo sapiens) (P18825 whole entry, looked up): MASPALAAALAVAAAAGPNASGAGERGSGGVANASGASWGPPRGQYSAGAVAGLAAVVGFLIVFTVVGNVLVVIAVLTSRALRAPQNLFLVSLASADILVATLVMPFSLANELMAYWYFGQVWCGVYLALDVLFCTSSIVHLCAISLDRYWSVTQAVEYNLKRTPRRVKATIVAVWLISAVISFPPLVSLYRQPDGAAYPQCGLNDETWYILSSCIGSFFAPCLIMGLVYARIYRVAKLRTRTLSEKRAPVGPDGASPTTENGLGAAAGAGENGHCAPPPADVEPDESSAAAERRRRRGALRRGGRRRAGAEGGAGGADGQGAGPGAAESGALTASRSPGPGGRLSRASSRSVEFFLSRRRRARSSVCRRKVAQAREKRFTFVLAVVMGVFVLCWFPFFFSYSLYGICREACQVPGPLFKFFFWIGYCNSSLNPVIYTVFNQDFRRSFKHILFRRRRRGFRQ
The nature of assay [7]: inhibitors of Sendai virus-induced IRF3 signaling, primary screen, TLR/RLR signaling modifier project, cell-based, Sendai virus stimulus, luciferase, 10K MLSCN set (AID 602276;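 active = inhibition at or above 50% at 10 µM; inactive = inhibition below 50%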;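 also: firefly luciferase from ISG56 promoter only with Renilla not read in this screen; 0% = Sendai virus plus DMSO and 100% = medium plus DMSO without virus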). Conditions: HEK293 RL24 IRF3 luciferase reporter, at 10 µM, stronger effect = higher value. For orientation: In a reporter assay the amount or activity of a reporter protein is the signal.
Assay [8] in a line: inhibitors of poly I:C-induced TLR3 signaling, primary screen, cell-based, poly I:C stimulus, luciferase, 10K MLSCN set (AID 602277;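 active = inhibition of the reporter signal at or above 50%; inactive = inhibition below 50%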). The following applies: HEK293-TLR3 RL24 IRF3 luciferase reporter, at 10 µM, stronger effect = higher value.

Calls of active or inactive are those of the source.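 The calls were made as follows, unless noted: active = visually confirmed hit in the image check and inhibition above 20%; inconclusive = visually confirmed hit but inhibition not above 20%; inactive = no visual hit in the image check.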

For the molecule `O=C(C1CCCO1)N1CCN(C(c2ccccc2)c2ccccc2)CC1` (centres undefined), the cell count in assay [1] turned out to be 412. In addition, the inhibition (usually the drop in the measured response relative to a control, in per cent) in assay [1] was 2.5% (inactive); in assay [3], 32.4% (inactive); in assay [7], 13.8% (inactive); in assay [8] it was 27.4% (inactive). In addition, the inhibition of aggregation in assay [2] was 10.8% (inactive). Besides, the nuclei count stood at 97.1% in assay [2] and 117% in assay [3]. In assay [4], the fluorescence slope was -0.403 (inactive). In assay [5], the NADPH fluorescence slope is -2.6e-05 (inactive). Further, the slope in assay [6] was 0.00589 (inactive).
On to `c1ccc(N=P(c2nc3ccccc3o2)(N2CCOCC2)N2CCOCC2)cc1`, for which the cell count in assay [1] was determined as 547. Besides, the inhibition in assay [1] was -7.9% (inactive); in assay [3], -1.8% (inactive); in assay [7], 3.09% (inactive); in assay [8], -19.6% (inactive). Also, the inhibition of aggregation in assay [2] was 23.4% (inactive). The nuclei count in assay [2] turned out to be 87.6%; in assay [3], 107%. In assay [4], the fluorescence slope is -0.497 (inactive). Further, the NADPH fluorescence slope in assay [5] is -1.9e-05 (inactive). Besides, in assay [6], the slope was 0.00625 (inactive).
On to `O=C1C2C3C=CC(C3=C3CCCCC3)C2C(=O)N1c1ccccc1` (centres undefined), for which the cell count in assay [1] is 512. Besides, the inhibition was -10.1% (inactive) in assay [1], -29.2% (inactive) in assay [3], 12.4% (inactive) in assay [7] and 16% (inactive) in assay [8]. In assay [2], the inhibition of aggregation was 3.7% (inactive). Moreover, the nuclei count in assay [2] came out at 104%; in assay [3], 103%. Besides, the fluorescence slope in assay [4] was -0.61 (inactive). In addition, in assay [5], the NADPH fluorescence slope is -3.9e-06 (inactive). In addition, the slope in assay [6] was 0.00655 (inactive).
With `Cc1ccccc1NC(=O)C1CCCN(S(=O)(=O)c2cccc3cccnc23)C1` (centres undefined), the cell count in assay [1] is 613. Also, the inhibition in assay [1] was 6.8% (inactive); in assay [3], -45.4% (inactive); in assay [7], 1.01% (inactive); in assay [8], 13.7% (inactive). Besides, the inhibition of aggregation in assay [2] is 21% (inactive). In addition, the nuclei count in assay [2] worked out at 71.1%; in assay [3], 112%. Moreover, the fluorescence slope in assay [4] is -0.554 (inactive). For the same molecule, in assay [5], the NADPH fluorescence slope is 1.2e-05 (inactive). Besides, the slope in assay [6] is 0.00703 (inactive).
`Cc1cc(C)cc(NS(=O)(=O)c2ccc3[nH]c(=O)[nH]c3c2)c1`: the cell count in assay [1] is 378. Moreover, the inhibition in assay [1] is -5.5% (inactive); in assay [3], -23.4% (inactive); in assay [7] it was 16.1% (inactive); in assay [8], 36.9% (inactive). Moreover, the inhibition of aggregation in assay [2] was 2.4% (inactive). Also, the nuclei count is 112% in assay [2] and 115% in assay [3]. In addition, the fluorescence slope in assay [4] is -0.392 (inactive). In assay [5], the NADPH fluorescence slope is 4.9e-07 (inactive). Besides, the slope in assay [6] is 0.00328 (inactive).
Turning to `CC(=O)Nc1cccc(NC(=O)CSc2nn3c(=O)c(C)nnc3s2)c1`, in assay [1], the cell count was 577. In addition, the inhibition in assay [1] is 5.2% (inactive); in assay [3], -0.3% (inactive); in assay [7] it was 2.45% (inactive); in assay [8], 20.4% (inactive). Also, in assay [2], the inhibition of aggregation is 9.9% (inactive). The nuclei count in assay [2] came out at 97.9%; in assay [3] it was 95.8%. Also, the fluorescence slope in assay [4] is -0.454 (inactive). For the same molecule, in assay [5], the NADPH fluorescence slope is -5.9e-05 (inactive). The slope in assay [6] is 0.00534 (inactive).
As to `Cc1ccc(C)c2[nH]c(=O)c(CCNC(=O)c3ccc(S(=O)(=O)N(C)C)cc3)cc12`, the cell count in assay [1] is 596. Also, the inhibition is 4.3% (inactive) in assay [1], -14% (inactive) in assay [3], 3.79% (inactive) in assay [7] and 22.8% (inactive) in assay [8]. Further, in assay [2], the inhibition of aggregation is 15% (inactive). Moreover, the nuclei count in assay [2] came out at 125%; in assay [3], 116%. In addition, the fluorescence slope in assay [4] is -0.557 (inactive). In addition, the NADPH fluorescence slope in assay [5] is -4e-05 (inactive). For the same molecule, in assay [6], the slope was 0.00528 (inactive).
In the case of `O=C(O)c1cccc(NC(=O)C2C3C=CC(C3)C2C(=O)OCC(F)(F)C(F)F)c1` (centres undefined), in assay [1], the cell count came out at 683. Moreover, the inhibition in assay [1] is 8.3% (inactive); in assay [3], -33.6% (inactive); in assay [7], 10.2% (inactive); in assay [8], 26% (inactive). Further, the inhibition of aggregation in assay [2] was 28.9% (inactive). For the same molecule, the nuclei count in assay [2] is 47.7%; in assay [3] it was 98.7%. In addition, in assay [4], the fluorescence slope was -0.38 (inactive). Moreover, in assay [5], the NADPH fluorescence slope was -3.4e-05 (inactive). Moreover, in assay [6], the slope was 0.00482 (inactive).
Consider `Cc1occc1C(=O)N1CCN(c2ncccn2)CC1`, for which, in assay [1], the cell count came out at 347. Besides, the inhibition in assay [1] is -12.5% (inactive); in assay [3], -117% (inactive); in assay [7], -8.62% (inactive); in assay [8], 4.37% (inactive). Also, in assay [2], the inhibition of aggregation was 5% (inactive). Moreover, the nuclei count in assay [2] came out at 102%; in assay [3], 101%. The fluorescence slope in assay [4] was -0.356 (inactive). Also, the NADPH fluorescence slope in assay [5] is 6.9e-06 (inactive). In addition, the slope in assay [6] was 0.00583 (inactive).
For `Cc1ccc(CNC(=O)C2CC(=O)OC23CCCC3)c(C)c1` (centres undefined), in assay [1], the cell count turned out to be 410. In addition, the inhibition is 17.5% (inactive) in assay [1], 8.3% (inactive) in assay [3], 17.7% (inactive) in assay [7] and 20.9% (inactive) in assay [8]. In addition, the inhibition of aggregation in assay [2] is -25.4% (inactive). Further, the nuclei count in assay [2] is 104%; in assay [3], 102%. The fluorescence slope in assay [4] is -0.593 (inactive). The NADPH fluorescence slope in assay [5] is 4.6e-07 (inactive). The slope in assay [6] is 0.00501 (inactive).
With `CCCN1C(=O)c2cc(C(=O)O)ccc2C1O` (centres undefined), the cell count in assay [1] was 817. For the same molecule, the inhibition in assay [1] was 8.1% (inactive); in assay [3], -95.2% (inactive); in assay [7], 4.49% (inactive); in assay [8], 13.6% (inactive). In addition, the inhibition of aggregation in assay [2] is 21.4% (inactive). For the same molecule, the nuclei count in assay [2] was determined as 103%; in assay [3] it was 118%. Besides, the fluorescence slope in assay [4] is -0.514 (inactive). Further, the NADPH fluorescence slope in assay [5] is -2.2e-05 (inactive). The slope in assay [6] is 0.00732 (inactive).
As to `Cn1c(=O)[nH]c(=O)c2c1nc(N1CCCCCC1)n2CCCSc1nc2ccccc2o1`, the cell count in assay [1] came out at 256. For the same molecule, the inhibition is 4.7% (inactive) in assay [1], -64.8% (inactive) in assay [3], 14.2% (inactive) in assay [7] and 9.47% (inactive) in assay [8]. Besides, the inhibition of aggregation in assay [2] was -1.5% (inactive). The nuclei count in assay [2] was found to be 102%; in assay [3], 98.7%. Moreover, the fluorescence slope in assay [4] is -0.609 (inactive). Also, the NADPH fluorescence slope in assay [5] was -4.5e-05 (inactive). Further, in assay [6], the slope was 0.00527 (inactive).
Consider `CC(C)c1ccc(CNc2ccc(N3CCOCC3)cc2)cc1`, for which the cell count in assay [1] amounted to 700. Also, the inhibition in assay [1] is -11.3% (inactive); in assay [3] it was -54.6% (inactive); in assay [7] it was -21.7% (inactive); in assay [8], -43.5% (inactive). For the same molecule, the inhibition of aggregation in assay [2] was -26.2% (inactive). The values for the nuclei count in assay [2] and in assay [3] were 117% and 119%, respectively. In addition, in assay [4], the fluorescence slope was -0.316 (inactive). For the same molecule, the NADPH fluorescence slope in assay [5] is -4.8e-05 (inactive). Further, the slope in assay [6] is 0.00466 (inactive).
With `CNc1ccc(C(O)(C(F)(F)F)C(F)(F)F)cc1C(O)(C(F)(F)F)C(F)(F)F`, the cell count in assay [1] stood at 667. Besides, the inhibition in assay [1] is 3.3% (inactive); in assay [3], 3.3% (inactive); in assay [7], 12.6% (inactive); in assay [8], 18.9% (inactive). Moreover, the inhibition of aggregation in assay [2] was -7.5% (inactive). The nuclei count was determined as 103% in assay [2] and 92.8% in assay [3]. The fluorescence slope in assay [4] is -0.616 (inactive). In addition, the NADPH fluorescence slope in assay [5] was -4.4e-05 (inactive). In assay [6], the slope was 0.00297 (inactive).

The values are drawn from PubChem BioAssay.
